ERK EGF block: qHTS Assay for Inhibitors of the ERK Signaling Pathway using a Homogeneous Screening Assay; Stimulation with EGF; Potency, µM (top dose mostly 11.5 µM), for inactives: at the highest dose activity change, negative = inhibition, actives largely listed as inhibitors; actives 0.41% (n = 130,000); HEK293-V1b, EGF-stimulated phospho-ERK AlphaScreen; AID 1454, 2008;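 further: potency means the concentration at half of the fitted maximal effect; plate controls were stimulated vehicle wells for no effect and unstimulated vehicle basal for full effect; nearly all actives have a fitted effect of over 55% in size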
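Compounds are titrated over HEK293-V1b cells kept overnight in 1% FBS. After 30 min at 37C, EGF (25 nM final) triggers ERK phosphorylation for 5 min, measured by AlphaScreen in lysates.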
ERK pERK EGF: Confirmation Concentration-Response Assay for Inhibitors of the ERK Signaling Pathway using a Homogeneous Screening Assay; Stimulation with EGF; HEK293 EGF-stimulated ERK phosphorylation, AlphaScreen; AID 1725, 2009; shares compounds with ERK EGF block; Potency, µM (series often up to 57.5 µM), for inactives: at the highest dose activity change, negative = inhibition, hits mostly inhibitors; actives 60% (n = 60)
c-Raf inh: Assay for Inhibitors of the ERK Signaling Pathway using a Homogeneous Screening Assay: c-Raf Inhibition; shares compounds with ERK EGF block; c-Raf kinase inhibition, homogeneous biochemical assay; activity change, negative = inhibition, % at 76.9 µM; 70 tested, under 10 active; AID 1728, 2009
Target sequence (P04049 whole entry, looked up): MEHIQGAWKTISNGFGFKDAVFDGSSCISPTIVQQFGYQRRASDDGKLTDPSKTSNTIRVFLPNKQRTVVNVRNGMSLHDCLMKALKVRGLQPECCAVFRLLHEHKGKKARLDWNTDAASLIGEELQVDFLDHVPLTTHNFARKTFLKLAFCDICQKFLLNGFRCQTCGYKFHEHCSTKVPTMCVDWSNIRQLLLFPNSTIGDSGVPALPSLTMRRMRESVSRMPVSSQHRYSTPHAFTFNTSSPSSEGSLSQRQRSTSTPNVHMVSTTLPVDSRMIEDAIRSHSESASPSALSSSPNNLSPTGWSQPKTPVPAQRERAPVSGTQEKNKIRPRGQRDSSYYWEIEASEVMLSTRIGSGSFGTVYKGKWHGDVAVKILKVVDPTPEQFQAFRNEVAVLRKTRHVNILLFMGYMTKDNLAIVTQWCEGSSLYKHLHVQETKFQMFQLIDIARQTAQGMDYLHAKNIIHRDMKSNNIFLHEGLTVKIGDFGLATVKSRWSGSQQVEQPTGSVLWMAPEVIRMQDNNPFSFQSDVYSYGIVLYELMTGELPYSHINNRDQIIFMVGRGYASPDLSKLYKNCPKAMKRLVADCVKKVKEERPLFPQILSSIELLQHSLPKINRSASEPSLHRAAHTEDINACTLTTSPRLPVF
MEK1 kinase inh: Assay for Inhibitors of the ERK Signaling Pathway using a Homogeneous Screening Assay: MEK Inhibition; homogeneous MEK kinase activity assay, ERK pathway; shares compounds with ERK EGF block; 70 tested, under 10 active; Potency, µM (top dose mostly 76.9 µM), for inactives: top-dose activity change, negative = inhibition, hits mostly inhibitors; AID 1732, 2009
Starred values were filed as active, the others as inactive; ? = inconclusive; · = not tested or not shown; [ ] = remark or other dose. Only a selection was taken, and hits are over-represented in it overall. The call rests on the fitted dose curve; in most records, active means well fitted curve in the direction sought with a large enough effect; inconclusive means small, poorly fitted or top-dose-only effect, or another doubt; inactive means no such curve, though single readings can be large; an effect the other way counts as inactive or inconclusive.

SMILES	ERK EGF block	others
CN(C)S(=O)(=O)c1cccc(NC(=O)c2cncc(Br)c2)c1	4%
CCn1c(=O)c2[nH]c(-c3ccccc3)nc2n(CC)c1=O	12%	c-Raf inh=-13;MEK1 kinase inh=-7%
CN1/C(=C\C(=O)Nc2cccc(Cl)c2)C(C)(C)c2ccccc21	8%
O=[N+]([O-])c1cccc(/C=N/Nc2nnc(-c3ccccc3)c(-c3ccccc3)n2)c1	-17%
CN(C)CCO[C@](C)(c1ccccc1)c1ccccn1	2%[25.7 µM]
Fc1ccc(Nc2ncnc3sc4c(c23)CCC4)cc1	·	ERK pERK EGF=10µM*;c-Raf inh=?;MEK1 kinase inh=-7%
c1coc(CN(Cc2ccco2)c2ncnc3c2oc2ccccc23)c1	18µM*
Nc1ccc(O)c2c1C(=O)c1ccccc1C2=O	29%
O=C(O)c1ccc(/C=N/N2CCN(Cc3cccc4ccccc34)CC2)cc1	0%
COc1ccc(N=C2C(=Nc3ccc(OC)cc3)N(c3ccccc3)C(=S)N2C(=O)c2ccc(Cl)cc2)cc1	2.2µM*	ERK pERK EGF=165%;c-Raf inh=-10;MEK1 kinase inh=-6%
COc1ccc(/C=N/Nc2ncnc3sc4c(c23)CCCC4)cc1OC	15%
COc1ccc(C(O)C2=CCCC2=O)cc1 (centres undefined)	-17%
CCCCC/C=C\C/C=C\CCCCCCCCCC(=O)NCCCC(=O)O	5%
CCN(CC)CCn1c(-c2ccccc2)nc2c(NCCOC)nc(C)nc21	-5%
Cn1nc(-c2ccc(Cl)cc2)nc2c(=O)n(C)c(=O)nc1-2	?	ERK pERK EGF=?;c-Raf inh=?;MEK1 kinase inh=?
COc1cc2nc3c(c([Si](C)(C)C(C)(C)C)c2cc1OC)Cn1c-3cccc1=O	6%
Fc1ccc(Nc2ncnc3sc4c(c23)CCC4)cc1F	2.5µM*	ERK pERK EGF=8.9µM*;c-Raf inh=?;MEK1 kinase inh=?
COc1c(-c2coc3cc4c(cc3c2=O)CC(OC(C)=O)C(C)(C)O4)ccc2c1C=CC(C)(C)O2 (centres undefined)	47%
COc1ccc(C=C2C(=O)c3ccccc3C2=O)cc1O	-2%
CC(C)C[C@@H](CC(=O)N[C@H](CC(=O)N[C@@H]1CCNC[C@H]1C(=O)N[C@H](CC(=O)N[C@@H](CCC(=O)O)CC(=O)O)Cc1c[nH]c2ccccc12)C(C)C)NC(=O)[C@@H]1CNCC[C@H]1N	5%
COc1ccc(-c2nc3cnc(N4CCNCC4)nc3n(-c3ccccc3)c2=O)cc1	0%
C[C@@H](NCCc1ccc(O)cc1)[C@@H](O)c1ccc(O)cc1	-4%
CCC[C@@H]1C[C@@]1(CCC)C(NC(=O)c1ccccc1)c1cccc(Cl)c1 (some centres undefined)	4%
Cc1cccc(CNc2ncnc3ccc(-c4c(C)noc4C)cc23)c1	10%
N#Cc1cccnc1Nc1cccc(Cl)c1	-19%
SMILES	ERK EGF block	others
COc1ccc(C2C(C#N)=C(N)Nc3nc4ccccc4n32)cc1 (centres undefined)	-8%
O=C1c2ccccc2-c2cccc(C(=O)N3CCCCC3)c21	-3%[57.5 µM]
Cc1nnc(SCC(=O)c2ccccc2F)n1Cc1ccccc1	-6%[57.5 µM]
CCC1=NN2C(=N)/C(=C\c3cccn3-c3ccc(Cl)cc3)C(=O)N=C2S1	-4%
COc1cc2c(cc1OC)-c1cc3nc4ccccc4nc3n1C(C)(C)C2	1%
CCN1C(=O)C(CC(=O)Nc2ccc(C)cc2C)Nc2cc(S(=O)(=O)N(C)C)ccc21 (centres undefined)	-4%
CC(OC(=O)C1CCCCC1)c1nc2ccccc2[nH]1 (centres undefined)	-6%
Cc1sc2ncnc(Nc3ccccc3)c2c1C	·	ERK pERK EGF=?;c-Raf inh=-12;MEK1 kinase inh=-1%
CCn1c(Cl)c(C=O)s/c1=N\S(=O)(=O)c1ccccc1	18µM*
C=C(C(C)=O)C(O)c1ccc2ccccc2c1 (centres undefined)	1%

Assay outcomes (PubChem)
